The values that follow come from PubChem BioAssay (EPA / NIEHS).

Read-out in experiment [1]: Tissue plasminogen activator (tPA), PLAT (gene 5327)
Kind of experiment: BSK_BE3C_tPA: BioMAP Diversity Plus: BE3C Assay for Tissue plasminogen activator (tPA) Biomarker Activity (AID 2283041).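 As to outcome: tPA level quantified by ELISA one day after compound addition.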 Conditions: primary human bronchial epithelial cells; actives raise or lower the signal. The method in brief:
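Using human lung primary bronchial epithelial cells, tPA was measured by ELISA 24 h after dosing; data fitted relative to DMSO.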

Read-out in experiment [2]: Interleukin-8 (IL8), CXCL8 (gene 3576)
Nature of the experiment: BSK_CASM3C_IL8: BioMAP Diversity Plus: CASM3C Assay for Interleukin-8 (IL8) Biomarker Activity (AID 2283042).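 Also: IL-8 protein level quantified by ELISA.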 As to conditions: primary human coronary artery smooth muscle cells; actives raise or lower the signal.

Read-out in experiment [3]: Human Leukocyte Antigen - DR isotype (HLADR), HLA-DRA (gene 3122)
Kind of experiment: BSK_CASM3C_HLADR: BioMAP Diversity Plus: CASM3C Assay for Human Leukocyte Antigen - DR isotype (HLADR) Biomarker Activity (AID 2283043).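 Also: cell-surface HLA-DR protein level quantified by ELISA.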 As to conditions: primary human coronary artery smooth muscle cells; actives raise or lower the signal.

Read-out in experiment [4]: Macrophage colony-stimulating factor (MCSF), CSF1 (gene 1435)
Kind of experiment: BSK_CASM3C_MCSF: BioMAP Diversity Plus: CASM3C Assay for Macrophage colony-stimulating factor (MCSF) Biomarker Activity (AID 2283044).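 Also: M-CSF protein amount quantified by ELISA after 24 h exposure.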 As to conditions: primary human coronary artery smooth muscle cells; actives raise or lower the signal.

Read-out in experiment [5]: Low-density lipoprotein receptor (LDLR), LDLR (gene 3949)
Nature of the experiment: BSK_CASM3C_LDLR: BioMAP Diversity Plus: CASM3C Assay for Low-density lipoprotein receptor (LDLR) Biomarker Activity (AID 2283045).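 Also: LDLR protein level on the cell surface quantified by ELISA.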 As to conditions: primary human coronary artery smooth muscle cells; actives raise or lower the signal.

Read-out in experiment [6]: Monocyte Chemoattractant Protein-1 (MCP1), CCL2 (gene 6347)
Kind of experiment: BSK_CASM3C_MCP1: BioMAP Diversity Plus: CASM3C Assay for Monocyte Chemoattractant Protein-1 (MCP1) Biomarker Activity (AID 2283046).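 Also: MCP-1 level quantified by ELISA 24 h after dosing.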 As to conditions: primary human coronary artery smooth muscle cells; actives raise or lower the signal.

The nature of experiment [7]: BSK_CASM3C_Proliferation: Cell Proliferation Assessment in the BioMAP Diversity Plus: CASM3C Assay (AID 2283047).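 Also: sulforhodamine B total protein stain as relative cell number at 560 nm; sub-confluent cells exposed 48 h before staining; fitted both ways against DMSO so gain or loss of cell number.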 As to conditions: primary human coronary artery smooth muscle cells.
Read-out in experiment [8]: Monokine induced gamma interferon (MIG), CXCL9 (gene 4283)
Nature of the experiment: BSK_CASM3C_MIG: BioMAP Diversity Plus: CASM3C Assay for Monokine induced gamma interferon (MIG) Biomarker Activity (AID 2283048).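 Also: MIG protein level measured by ELISA.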 As to conditions: primary human coronary artery smooth muscle cells; actives raise or lower the signal.

Read-out in experiment [9]: serum amyloid A (SAA), SAA1 (gene 6288)
Kind of experiment: BSK_CASM3C_SAA: BioMAP Diversity Plus: CASM3C Assay for serum amyloid A (SAA) Biomarker Activity (AID 2283049).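 Also: SAA protein level quantified by ELISA.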 As to conditions: primary human coronary artery smooth muscle cells; actives raise or lower the signal.

A short description of experiment [10]: BSK_CASM3C_SRB: Viability Assessment in the BioMAP Diversity Plus: CASM3C Assay (AID 2283050).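 Also: cells exposed to compound for 24 h.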 Conditions: primary human coronary artery smooth muscle cells.
Read-out in experiment [11]: Thrombomodulin, THBD (gene 7056)
Nature of the experiment: BSK_CASM3C_Thrombomodulin: BioMAP Diversity Plus: CASM3C Assay for Thrombomodulin Biomarker Activity (AID 2283051).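 Also: thrombomodulin protein level measured by ELISA 24 h after dosing.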 As to conditions: primary human coronary artery smooth muscle cells; actives raise or lower the signal.

Read-out in experiment [12]: Tissue Factor, F3 (gene 2152)
Nature of the experiment: BSK_CASM3C_TissueFactor: BioMAP Diversity Plus: CASM3C Assay for Tissue Factor Biomarker Activity (AID 2283052).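 Also: cell surface tissue factor protein level read by ELISA.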 Conditions: primary human coronary artery smooth muscle cells; actives raise or lower the signal.

Read-out in experiment [13]: Interferon-gamma inducible Protein 10 (IP10), CXCL10 (gene 3627)
Kind of experiment: BSK_hDFCGF_IP10: BioMAP Diversity Plus: hDFCGF Assay for Interferon-gamma inducible Protein 10 (IP10) Biomarker Activity (AID 2283053). Conditions: primary human foreskin fibroblasts; actives raise or lower the signal. The method in brief:
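Chemical-treated human skin fibroblasts (primary) were sampled at 24 h for IP-10 by ELISA. Both increases and decreases relative to DMSO were scored.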

Read-out in experiment [14]: Urokinase-type plasminogen activator receptor (uPAR), PLAUR (gene 5329)
Nature of the experiment: BSK_CASM3C_uPAR: BioMAP Diversity Plus: CASM3C Assay for Urokinase-type plasminogen activator receptor (uPAR) Biomarker Activity (AID 2283054).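 Also: cell-surface uPAR protein level quantified by ELISA.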 Conditions: primary human coronary artery smooth muscle cells; actives raise or lower the signal.

Read-out in experiment [15]: Vascular cell adhesion molecule 1 (VCAM1), VCAM1 (gene 7412)
Kind of experiment: BSK_CASM3C_VCAM1: BioMAP Diversity Plus: CASM3C Assay for Vascular cell adhesion molecule 1 (VCAM1) Biomarker Activity (AID 2283055).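 Also: VCAM-1 protein level quantified by ELISA on the cells.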 As to conditions: primary human coronary artery smooth muscle cells; actives raise or lower the signal.

Read-out in experiment [16]: Epidermal growth factor receptor (EGFR), EGFR (gene 1956)
Kind of experiment: BSK_hDFCGF_EGFR: BioMAP Diversity Plus: hDFCGF Assay for Epidermal growth factor receptor (EGFR) Biomarker Activity (AID 2283057). Conditions: primary human foreskin fibroblasts; actives raise or lower the signal. The method in brief:
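Cell-based multiplexed assay in primary human foreskin fibroblasts. EGFR is read by ELISA 24 h after treatment and compared with DMSO controls.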

Read-out in experiment [17]: Interleukin-8 (IL8), CXCL8 (gene 3576)
Nature of the experiment: BSK_hDFCGF_IL8: BioMAP Diversity Plus: hDFCGF Assay for Interleukin-8 (IL8) Biomarker Activity (AID 2283058). As to conditions: primary human foreskin fibroblasts; actives raise or lower the signal. The method in brief: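 Primary human foreskin fibroblasts (hDFCGF system) dosed with chemical; IL-8 measured by ELISA 24 hours later. Bidirectional curve fitting relative to DMSO baseline; cytotoxicity tracked in parallel cultures by SRB total protein staining.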

Experiment [18] is described as follows: BSK_hDFCGF_Proliferation: Cell Proliferation Assessment in the BioMAP Diversity Plus: hDFCGF Assay (AID 2283059).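 Also: curves fitted for both rise and fall of signal versus DMSO baseline.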 As to conditions: primary human foreskin fibroblasts. An outline of the steps: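 This proliferation readout used SRB total-protein staining of human foreskin fibroblasts […], normalized to DMSO with bidirectional curve fitting.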

Read-out in experiment [19]: Macrophage colony-stimulating factor (MCSF), CSF1 (gene 1435)
Kind of experiment: BSK_hDFCGF_MCSF: BioMAP Diversity Plus: hDFCGF Assay for Macrophage colony-stimulating factor (MCSF) Biomarker Activity (AID 2283060). Conditions: primary human foreskin fibroblasts; actives raise or lower the signal. The method in brief: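 Human foreskin fibroblast primary cultures; M-CSF measured by ELISA 24 hours after chemical dosing. Bidirectional fitting relative to DMSO, with overt cytotoxicity tracked by parallel SRB total-protein staining (0.1% SRB, 10% TCA fixation, 560 nm).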

Read-out in experiment [20]: Collagen III, COL3A1 (gene 1281)
Nature of the experiment: BSK_hDFCGF_CollagenIII: BioMAP Diversity Plus: hDFCGF Assay for Collagen III Biomarker Activity (AID 2283056). Conditions: primary human foreskin fibroblasts; actives raise or lower the signal. An outline of the steps: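 Human foreskin fibroblast primary cultures sampled 24 h after dosing; Collagen III quantified by ELISA. Signal fitted bidirectionally against DMSO baseline.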

Activity calls are given as the source filed them. The calls were made as follows: active = hit-call score of the fitted dose curve at least 0.9, where 1 is the maximum; inactive = score below 0.9.

One may read the AC50 as the concentration giving half of the maximal activity seen. As to `CCCCN1C(=O)[C@@H]([C@H](O)C2CCCCC2)NC(=O)C12CCN(Cc1ccc(Oc3ccc(C(=O)O)cc3)cc1)CC2`, the outcome in experiment [1], in [2], in experiment [3], in experiment [4], in experiment [6] and in experiment [8] was inactive. Besides, the result in [9], in experiment [10], in experiment [11], in experiment [12], in experiment [14] and in experiment [15] was inactive. The result in [16], in experiment [17] and in experiment [19] was inactive. Moreover, the AC50 was 9.69 µM (active) in experiment [5], 18.3 µM (active) in experiment [7], 31.2 µM (active) in experiment [13] and 20 µM (active) in experiment [18].
Turning to `COc1cc(C(C)C)c2c(c1)S(=O)(=O)N(COc1cc(=O)n3cccc(OCCN4CCCCC4)c3n1)C2=O`, the AC50 in experiment [1] is 3 µM (active); in [5] it was 3.65 µM (active); in [7], 6.18 µM (active); in [13], 6.1 µM (active); in experiment [15], 5 µM (active); in experiment [19] it was 3.29 µM (active). The result in [2], in [3], in [4], in [6], in experiment [8] and in [9] was inactive. Also, the outcome in experiment [10], in [11], in [12], in experiment [14], in experiment [20] and in experiment [16] was inactive. Besides, in [17], the outcome was inactive.
For `COS(C)(=O)=O`, the outcome in experiment [1], in [2], in [3], in experiment [4], in experiment [5] and in experiment [6] was inactive. Further, the result in [7], in [8], in experiment [9], in [10], in [11] and in experiment [12] was inactive. The outcome in [13], in experiment [14], in [15], in [20], in [16] and in [17] was inactive. Besides, the result in experiment [19] was inactive.
As to `O=C(O)[C@H](O)[C@@H](O)C(=O)O`, the outcome in [1], in [2], in [3], in experiment [4], in [5] and in experiment [6] was inactive. The result in experiment [7], in [8], in experiment [9], in experiment [10], in experiment [11] and in [12] was inactive. The outcome in [13], in experiment [14], in experiment [15], in [20], in experiment [16] and in experiment [17] was inactive. In experiment [19], the result was inactive.
In the case of `c1ccc(C(O[C@@H]2CCCN(CCc3ccc4c(c3)OCO4)C2)c2ccccc2)cc1`, the outcome in experiment [1], in [2], in [3], in experiment [4], in [6] and in [8] was inactive. For the same compound, the result in experiment [9], in experiment [10], in [11], in experiment [12], in experiment [14] and in experiment [15] was inactive. In experiment [17], the result was inactive. For the same compound, the AC50 was 17.3 µM (active) in experiment [5]; 32.5 µM (active) in experiment [7]; 26 µM (active) in experiment [13]; 5.39 µM (active) in experiment [20]; 20 µM (active) in experiment [19].
In the case of `CC[C@H](C)C(=O)O[C@H]1C[C@H](O)C=C2C=C[C@H](C)[C@H](CC[C@@H](O)C[C@@H](O)CC(=O)O)[C@H]21`, the outcome in [1], in experiment [2], in experiment [3], in experiment [4], in experiment [5] and in [6] was inactive. The result in experiment [7], in experiment [8], in experiment [9], in experiment [10], in [12] and in experiment [13] was inactive. Besides, the result in experiment [14], in [15], in [20], in experiment [16], in [17] and in experiment [19] was inactive. Besides, the AC50 in experiment [11] was 15.3 µM (active).
As to `Cc1nccn1-c1ccc(Sc2cccc(C3(C(N)=O)CCOCC3)c2)cc1`, the AC50 in [1] was 4.43 µM (active); in [3] it was 15.7 µM (active); in experiment [7] it was 20 µM (active); in experiment [8], 16.4 µM (active); in experiment [13], 10.2 µM (active); in experiment [15], 14.9 µM (active). Also, the result in experiment [2], in [4], in experiment [5], in experiment [6], in experiment [9] and in [10] was inactive. For the same compound, the outcome in [11], in [12], in experiment [14], in [20], in experiment [16] and in experiment [17] was inactive. In addition, the outcome in experiment [19] was inactive.
